Source: PubChem BioAssay
Active and inactive are the calls of the source. No rule for the calls is given here.

Each compound was assayed on Aerobactin synthetase IucA (Klebsiella pneumoniae hvKP1) (assay: IucA enzyme inhibition, primary screen, biochemical, Spectrum library (AID 1346200;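 also: 100% = wells without compound and 0% = wells lacking enzyme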)). Details: malachite green pyrophosphate, A620, at 8 µM, hits give low values.
With `COc1cccc(OC)c1C(=O)N[C@@H]1C(=O)N2[C@@H]1SC(C)(C)[C@@H]2C(=O)O` the activity remaining was 85.9% (inactive).
`O=c1c(O)c(-c2ccccc2)oc2ccccc12` was tested, and the activity remaining was 92.5% (inactive).
For `CC(C(=O)O)[C@H]1CCC2C3CC=C4C[C@@H](O)CC[C@]4(C)C3CC[C@@]21C` (stereo partly drawn), the activity remaining was 98.4% (inactive).
In the case of `CC1=CC(=O)CC(C)(C)C1(O)/C=C/C(C)=C\C(=O)O` (stereo not drawn), the activity remaining is reported as 117% (inactive).
For `CC(=O)O[C@H]1CCC2(C)C3=C(CCC2C1(C)C)[C@]1(C)CCC(C(C)CCC=C(C)C)[C@@]1(C)CC3` (stereo partly drawn), the activity remaining was 111% (inactive).
With `Nc1ccc(S(=O)(=O)Nc2cnc3ccccc3n2)cc1` the activity remaining was 123% (inactive).
For `CCCCCCCCCCCCCCC(C(=O)O)C(O)(CC(=O)OC)C(=O)O` (stereo not drawn), the activity remaining was 128% (inactive).
In the case of `C[C@H]1[C@H](NC(=O)/C(=N/OC(C)(C)C(=O)O)c2csc(N)n2)C(=O)N1S(=O)(=O)O` (stereo in doubt), the activity remaining is reported as 113% (inactive).
In the case of `O=C(O)c1ccccc1O`, the activity remaining is reported as 121% (inactive).
With `C=C1C2CC[C@@]3(C)[C@H](c4ccoc4)OC(=O)C[C@]13O[C@H]1CC(O)C(C)(C)C(CC(=O)OC)[C@@]21C` (stereo partly drawn) the activity remaining was 86.1% (inactive).
In the case of `CC[C@]1(O)CC2CN(CCc3c([nH]c4ccccc34)[C@@](C(=O)OC)(c3cc4c(cc3OC)N(C)[C@H]3[C@@](O)(C(=O)OC)[C@H](OC(C)=O)[C@]5(CC)C=CCN6CC[C@]43[C@@H]65)C2)C1` (stereo partly drawn), the activity remaining is reported as 126% (inactive).
`CC(=O)c1c(O)cc(O)cc1O` was tested, and the activity remaining was 94.3% (inactive).
`CCCc1nc2c(C)cc(-c3nc4ccccc4n3C)cc2n1Cc1ccc(-c2ccccc2C(=O)O)cc1` was tested, and the activity remaining was 123% (inactive).
